# Measured values reported in ChEMBL document CHEMBL1157539, “Thousands of chemical starting points for antimalarial lead identification” (Nature, 2010).
# Key:
# Type in all cases: functional
# Plasmodium falciparum [1] = assay: GSK_TCMDC: Inhibition of Plasmodium falciparum 3D7 in whole red blood cells, using parasite LDH activity as an index of growth. Test compounds present at 2uM
# Plasmodium falciparum [2] = assay: GSK_TCMDC: Inhibition of Plasmodium falciparum Dd2 in whole red blood cells, using parasite LDH activity as an index of growth. Test compounds present at 2uM
# HepG2 = assay: GSK_TCMDC: Percent inhibition of human HepG2 cell line. Test compounds present at 10uM.
Compound,Inhibition (Plasmodium falciparum [1]) [%],Inhibition (Plasmodium falciparum [2]) [%],Inhibition (HepG2) [%]
CN(C)S(=O)(=O)c1ccc(Nc2nc(NCCC3C=NC=N3)nc3cc[nH]c(=O)c23)cc1 (centres undefined),96,63,8
CC(Cc1ccc(Cl)cc1)Nc1nc(NC2CCCC2)nc(N2CCC(C#N)(c3ccccc3)CC2)n1 (centres undefined),99,95,15
Cl.NCc1ccc(-c2ccc3c(N)nccc3c2)cc1,100,92,28
CCS(=O)(=O)N1CCN(c2nc(-c3ccccc3)nc(COC)c2Cc2ccccc2F)CC1,82,34,0
Cc1cc(NC2CCCC2)nc(Nc2ccccc2C)n1,88,20,0
O=C(c1ccccc1F)N(Cc1ccc(Cl)cc1)c1ccccn1,84,58,0
c1cc2[nH]c(CCc3nc4cc(C5=NC6CCCCC6N5)ccc4[nH]3)nc2cc1C1=NC2CCCCC2N1 (centres undefined),93,96,3
COc1ccc2nccc([C@@H](O)CN3CCC(NC(=O)/C=C/c4cccc(NC(C)=O)c4)CC3)c2c1,90,60,5
CCCC(C)N(Cc1ccc(C(C)(C)C)cc1)C(=O)c1ccc(OC)cc1 (centres undefined),100,98,7
CC(=O)Nc1ncc(C(=O)Nc2cccc(-c3cccc(-c4nc5cccc(C)c5[nH]4)c3)c2)s1,94,64,15
CCCCOc1ccc(CNCCCCCCNCc2ccc(OCCCC)c3ccccc23)c2ccccc12.CS(=O)(=O)O,81,49,100
Cl.O=c1cc(NCCCNC2CCOc3c(I)cc(Cl)cc32)[nH]c2ccccc12 (centres undefined),96,48,0
O=C(Nc1ccc(C(F)(F)F)cc1)c1cccc(S(=O)(=O)NC2CCN(CC3CCCCC3)CC2)c1.O=C(O)C(F)(F)F,99,12,18
COc1ccc(C(C(=O)NC2CCN(C[C@H](O)c3ccnc4ccc(OC)cc34)CC2)N2CCc3ccccc3C2)cc1 (some centres undefined),96,30,19
CC(C)CN1C(=O)c2ccc(C(=O)Nc3nccs3)cc2C1=O,89,0,3
O=C(NCc1ccccc1)c1ccc(C(=O)NCC2CNCCO2)cc1.O=C(O)C(F)(F)F (centres undefined),92,0,4
CCCC(C)NC(=O)C(N)Cc1cccc(I)c1.O=C(O)C(F)(F)F (centres undefined),95,65,11
COc1ccc2[nH]ccc(=NN=Cc3ccc(Cl)cc3)c2c1,100,72,9
Cl.N#Cc1ccc2c(c1)CCN(CCC1CCC(NC(=O)Nc3cnc4ccccc4c3)CC1)C2 (centres undefined),93,9,14
Cl.OC(CNCCCCCCNCC(O)c1ccc(Cl)c(Cl)c1)c1ccc(Cl)c(Cl)c1 (centres undefined),90,17,99

Compound,Inhibition (Plasmodium falciparum [1]) [%],Inhibition (Plasmodium falciparum [2]) [%],Inhibition (HepG2) [%]
O=C(C1CCN(c2nnnn2-c2ccccc2)CC1)N1CCc2ccccc2C1,97,97,0
O=C(Nc1cccc(F)c1)N1CCC(NS(=O)(=O)c2ccc(Br)cc2)CC1,93,23,4
COc1ccc2nccc(N(C)CC3(O)CCN(CCc4ccc5c(c4)OCCO5)CC3)c2n1.Cl,100,96,15
O=C(c1cccc(-c2cccc(-c3nc4cc(C(F)(F)F)ccc4[nH]3)c2)c1)N1CCCCC1CN1CCC(O)C1 (centres undefined),91,100,51
Cc1cnc(NCC2CCCCC2)nc1NCC(=O)Nc1ccccc1.O=C(O)C(F)(F)F,90,51,21
COc1ccc(C2CC(=O)C3=C(C2)NC(C)=C(C(=O)OC(C)C)C3c2ccccc2F)cc1OC (centres undefined),100,99,14
CCn1cnc2c(N3CCCC3=O)cc(C(=O)N[C@@H](Cc3ccccc3)[C@H](O)CNC3CCCCC3)cc21,98,94,0
COc1ccc(CNC2CCN(C)CC2)cc1-c1ccc(S(=O)(=O)NCCc2ccccn2)s1.O=C(O)C(F)(F)F,100,12,6
Cc1ccc2[nH]c(-c3ccc(C=CC(=O)NCc4ccc(Cl)c(Cl)c4)cc3)nc2c1,96,18,5
COc1cc(Nc2ccnc3ccc(C(F)(F)F)cc23)ccc1OCCCc1ccccc1,99,51,11
Cc1cccc2nc(-c3ccc(-c4ccc(CN5CCN(CCN6CCOCC6)CC5)cc4)s3)[nH]c12.O=C(O)C(F)(F)F,100,99,41
CC(=O)Nc1cccc(CNCc2ccc(-c3cnc(N4CCCC(c5ccccc5)C4)nc3)cc2)c1.O=CO (centres undefined),84,22,16
COc1ccc(N2CCN(C(CNC(=O)C3CCCCC3)c3ccc4c(c3)OCO4)CC2)cc1 (centres undefined),92,83,1
O=C(CCc1nc2c(cnn2-c2ccccc2)c(=O)[nH]1)NC1CCSc2ccccc21 (centres undefined),95,52,10
Br.CC(C)(C)c1ccc(Cn2c(=N)n(CC(=O)c3ccc(-c4ccccc4)cc3)c3ccccc32)cc1,98,50,63
CCNc1cc(C(=O)N[C@@H](Cc2ccccc2)[C@H](O)CNC(C)(C)CCCC(C)C)cc(N2CCCCS2(=O)=O)c1.O=CO,98,98,5
O=C(Nc1ccc(Cl)cc1)c1cccc(S(=O)(=O)NC2CCN(CC3CCCCC3)C2)c1.O=C(O)C(F)(F)F (centres undefined),90,41,80
Br.Oc1ccc(CCNCCCCNCCc2ccc(Cl)cc2)cc1O,94,0,33
Cc1cc(OCc2ccncc2)cc2c1C(=O)CC(C)(C)O2,99,0,0
CC(=Nc1ccc(Cl)c(Cl)c1)N(C)C.Cl,98,0,0

Compound,Inhibition (Plasmodium falciparum [1]) [%],Inhibition (Plasmodium falciparum [2]) [%],Inhibition (HepG2) [%]
CCN(CC)CCN(Cc1ccc(-c2ccc(C(F)(F)F)cc2)cc1)C(=O)Cn1c(SCc2ccc(F)cc2)nc(=O)c2sccc21.O=C(O)C(O)C(O)C(=O)O,100,65,51
O=C(Nc1ccc(-c2nc3ccccc3[nH]2)cc1)C1CCCN(C2CCC2)C1 (centres undefined),90,5,0
Cl.Nc1ccnc2ccc(OCCCCCCc3ccccc3)cc12,100,99,96
CCCCCN1CCC(NS(=O)(=O)c2cccc(C(=O)Nc3cccc(C(F)(F)F)c3)c2)C1.O=C(O)C(F)(F)F (centres undefined),86,17,25
Cc1ccc(NC(=O)NC2CCN(CCC(NC(=O)Cc3ccccc3)c3ccc(Cl)c(Cl)c3)CC2)cc1 (centres undefined),100,2,16
Clc1ccc(OCc2ccccc2)c(-c2nc(-c3nc4ccc(Cl)cc4[nH]3)cs2)c1,99,60,0
COc1cc(CCNc2nc(NCc3ccccc3-c3ccccc3)nc(N3CCC(N)CC3)n2)ccc1O.O=C(O)C(F)(F)F,100,70,25
Oc1ccc(CN2CCC(N3CCN(CCc4ccccc4)CC3)C(O)C2)cc1Cl (centres undefined),100,77,0
CC1(C)CCCN(c2ncc(-c3cccc(CNCc4ccccc4O)c3)cn2)C1,96,82,35
COc1cc(Cc2cnc(N)nc2N)cc(OCCCCCC(N)=O)c1OC,90,0,0
O=C(Nc1cccc(-c2ccc(CN3CCC(O)CC3)cc2)c1)c1cccc(Cl)c1.O=C(O)C(F)(F)F,96,2,11
O=C(N[C@@H](Cc1ccccc1)C(=O)NC1CCCc2ccccc21)c1ccc(O)c(-c2ccc(Cl)c(Cl)c2)c1 (some centres undefined),97,99,0
N#Cc1ccc(C(=O)NC2CCN(CCCCCNC(=O)/C=C/c3ccc(Cl)c(Cl)c3)CC2)cc1,98,1,13
COc1nc2c(CCN3CC[C@H](NCc4cc(C#N)c5c(c4)OCCO5)[C@H](O)C3)ccnc2cc1F,95,41,18
FC(F)(F)c1cccc(CCNc2nccc(NCc3ccc(Cl)cc3Cl)n2)c1,97,59,8
COc1ccc2cc(C(=O)Nc3ccc4c(c3)CCN(C3CCC3)CC4)ccc2c1.O=C(O)C(F)(F)F,100,9,34
Cc1cc(NC(=O)c2cccs2)ccc1OC1CCN(Cc2ccc(F)cc2)CC1.O=C(O)C(F)(F)F,94,92,7
Clc1ccc(CNc2nc(NCCc3c[nH]cn3)nc(N3CCCC4CCCCC43)n2)cc1 (centres undefined),100,100,10
